Out of some 310,000 compounds screened, about 1,000 (0.32%) were called active. A selection follows. Measured potencies and affinities stand elsewhere. Unmarked numbers belong to inactive results. The rule behind the calls is not given here.
Test: PhoP regulon inhibitors, Salmonella typhi PhoP promoter GFP reporter, confirmatory (AID 1850);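 note: 0% = induced wells with vehicle and 100% = uninduced wells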
Conditions: fluorescence, 4 h, at 50 µM, stronger effect = higher value

Point of comparison: `CCOC(=O)c1cn(C2CC2)c2c(F)c(NCCCN(C)C)c(F)cc2c1=O`, inhibition 4.81%. Against it:
- Cc1nnc(SCC(=O)NC2CCS(=O)(=O)C2)n1-c1ccccc1 (centres undefined) — higher, 6.38%
- CCn1c(SCC(=O)NC2CCS(=O)(=O)C2)nnc1-c1ccccc1 (centres undefined) — lower, 3.32%
- CN(C)c1nc(SCC(=O)Nc2ccccc2)nc(N2CCOCC2)n1 — lower, 3.38%
- O=C1CN(Cc2cc(=O)oc3cc4c(cc23)CCC4)CCN1 — lower, -4.78%
- CC1(C)C(=O)Nc2ccccc2N1C(=O)COC(=O)/C=C/c1ccc(OC(F)F)cc1 — lower, -3.59%
- COc1cccc(C(C(=O)NC2CCCCC2)N(C(=O)Cc2cccs2)c2ccc(-n3cnnn3)c(OC)c2)c1 (centres undefined) — lower, -9.92%
- CC1CC(NC(=O)/C(C#N)=C/c2ccc[nH]2)CC(C)(C)C1 (centres undefined) — higher, 5.38%
- N#C/C(=C\c1ccccc1)C(=O)NC1CC1 — lower, 2.22%
- COc1ccc(-n2nc(C(=O)NCC(=O)N3CCN(c4ccccc4)CC3)c3ccccc3c2=O)c(OC)c1 — lower, 3.7%
- CCCCCNc1nc(NCCCO)c(C#N)c2c1CN(C)CC2 — lower, -3.01%
- CC(C)CCNc1nc(N2CCCC2)c2c(c1C#N)CCN(C)C2 — higher, 19.4%
- CC1(c2ccc(Cl)cc2Cl)NC(=O)N(CC(=O)Nc2ccc3[nH]c(=O)[nH]c3c2)C1=O (centres undefined) — lower, -3.74%
- COc1ccc(CNC(=O)C2CCCN(S(=O)(=O)N3CCC(C)CC3)C2)c(OC)c1 (centres undefined) — lower, -14.4%
- CCN(CC)C(=O)c1sc(N2C(=O)Nc3ccccc3N2O)c(C(=O)OC)c1C — lower, -7.07%
- Cc1ccc(N2C(=O)CC(Sc3ncccc3C(=O)O)C2=O)cc1 (centres undefined) — lower, -7.58%
- NC1=NC2(CCCCC2)N=C(Nc2ccc(F)cc2F)N1 — higher, 19%
- CCCCOc1ccc(N2C(N)=NC(N)=NC23CCCCC3)cc1 — lower, 4.38%
- Cc1ccc(NC2=NC3(CCCC3)N=C(N)N2)c(C)c1 — higher, 13.7%
- CCOc1ccc(NC2=NC(C)(C)N=C(N)N2)cc1 — higher, 5.96%
- Cc1nc2ccccc2c(=O)n1/N=C/c1ccccc1O — lower, 1.57%
- Cc1ccc(-c2[nH]ncc2/C=N/n2c(COc3ccccc3)nc3ccccc3c2=O)cc1 — lower, -8.67%
- Cc1nc2ccccc2c(=O)n1/N=C/c1cc(Br)cc(Br)c1O — higher, 9.81%
- Cc1nc2ccccc2c(=O)n1/N=C/c1cn[nH]c1-c1ccccc1 — lower, -0.17%
- COc1ccc(NC(=O)C2CCCN2C(=O)NCc2ccccc2)cc1 (centres undefined) — lower, -5.86%
- CSc1cccc(N2CC(C(=O)N(CC(C)C)c3c(N)n(Cc4ccccc4)c(=O)[nH]c3=O)CC2=O)c1 (centres undefined) — lower, -3.17%
- CCOc1ccc(C(=O)Nc2nnc(C(C)C)s2)cc1OCC — lower, -1.68%
- COCCN1CCN(C(=O)C2CCC(=O)N(CCc3ccc(Cl)cc3)C2)CC1 (centres undefined) — lower, -4.1%
- COc1ccc(Nc2ccnc(Nc3ccc(OC)cc3)n2)cc1 — lower, -1.84%
- O=C(O)c1cccc(Nc2ccnc(Nc3cccc(C(=O)O)c3)n2)c1 — lower, 2.42%
- c1ccc(Nc2cccc(Nc3ccccc3)n2)cc1 — higher, 6.98%
- Nc1ncnc(Nc2ccc(F)cc2)n1 — lower, -3.3%
- Cc1c(C(=O)O)oc2ccc(S(=O)(=O)N3CCCCC3C(=O)O)cc12 (centres undefined) — lower, -3.93%
- C/C=C/c1ccc(OCC(O)CN2CCCCC2CC)c(OC)c1 (centres undefined) — higher, 8.19%
- S=C1NC2(CCCCC2)NC12CCCCC2 — lower, -9.21%
- Cc1sc2nc(SCC(N)=O)n(-c3ccccc3)c(=O)c2c1C — lower, -0.27%
- O=C(NNc1nc2cc3c(cc2s1)OCO3)c1cccc(F)c1 — lower, -11.1%
- O=C(NNc1nc2ccccc2s1)c1ccc(F)cc1 — lower, -6.05%
- CC(C)(C)c1ccc(S(=O)(=O)NNC(=O)C2CCN(Cc3cccc(F)c3)CC2)cc1 — higher, 6.86%
- C=CCOC(=O)C1=C(C)NC(SCC(=O)Nc2nccs2)=C(C#N)C1c1ccc(Cl)cc1 (centres undefined) — lower, 3.36%
- CN1CCN(C2Cc3ccccc3Sc3ccc(Cl)cc32)CC1 (centres undefined) — lower, -13%
- c1ccc2c(c1)CC(N1CCCCC1)c1ccccc1N2 (centres undefined) — lower, -3.45%
- CN1Cc2cccc3c2C(Cc2ccccc2S3)C1 (centres undefined) — lower, -6.53%
- NC(=O)CCN1CCN(CCOC2Cc3cc(Cl)ccc3Sc3ccccc32)CC1 (centres undefined) — lower, -4.99%
- CN1CCN(C2Cc3ccccc3Sc3cc(C(F)(F)F)ccc32)CC1 (centres undefined) — lower, 2.06%
- O=C1Cc2ccccc2Sc2ccc(Cl)cc21 — lower, -8.12%
- c1ccc2c(c1)CC(N1CCCCC1)c1ccccc1S2 (centres undefined) — higher, 16.3%
- CC(C)c1ccc2c(c1)C(N1CCNCC1)Cc1ccc(F)cc1S2 (centres undefined) — higher, 19.3%
- Cc1ccccc1NC(=O)c1ccco1 — lower, -6.44%
- COc1ccc(/C=C2\CCCC3C2=NC(=S)NC3c2ccc(OC)cc2)cc1 (centres undefined) — lower, -6.47%
- COc1ccccc1-c1nc(-c2ccc(Br)cc2)no1 — higher, 19.9%
- CC1CCCCN1CCNC(=O)c1ccc2c(c1)N(Cc1cccc(Cl)c1)C(=O)c1ccccc1S2=O (centres undefined) — lower, -21.9%
- Cc1ccc(CNC(=O)C2CC(c3ccc(C(F)(F)F)cc3)=NO2)o1 (centres undefined) — lower, -0.47%
- CCCc1cc(C(=O)OC)c(NC(=O)OCC)s1 — lower, 0.48%
- COC(=O)CNC(=O)c1ccc(NS(=O)(=O)c2cc([N+](=O)[O-])ccc2Cl)cc1 — lower, -1.71%
- CN(C)C(=O)c1ccc(-n2cnc3ccccc3c2=O)cc1 — higher, 6.15%
- Cc1cc(O)c2c(c1)C(=O)c1cc(O)cc(O)c1C2=O — lower, -20.4%
- COc1cc(NC(=O)c2cccs2)c(C(=O)OCC(=O)NC(=O)NCc2ccccc2)cc1OC — lower, -3.62%
- NS(=O)(=O)c1ccc(NC(=O)COC(=O)c2ccc([N+](=O)[O-])s2)cc1 — higher, 9%
- O=C(COC(=O)c1ccc([N+](=O)[O-])s1)Nc1ccccc1 — lower, 4.19%
- S=c1[nH]nc(COc2ccc(Cl)cc2)n1-c1ccc(Cl)cc1 — lower, 2.37%
- Cc1ccc(N=Nc2ccc(O)c3ncccc23)cc1 — lower, -8.35%
- Cc1ccccc1N=Nc1ccc(O)c2ncccc12 — lower, -0.137%
- CCOc1ccc(N(CC(=O)NC2CCCCC2)C(=O)CCC(=O)Nc2cc(C)ccn2)cc1 — lower, 2.46%
- COc1ccc(C(CCNCc2ccc(N(C)C)cc2)c2ccccc2)cc1 (centres undefined) — higher, 6.13%
- COc1ccc(C(CCN)c2ccc3c(c2)OCO3)cc1 (centres undefined) — lower, -14.2%
- Cc1ccccc1OCCN1C(=O)c2ccccc2C1=O — lower, -6.01%
- CCCNC(=O)COC(=O)c1ccc(S(=O)(=O)N2CCCCCC2)cc1 — lower, -7.39%
- CCCCCCC(=O)N1CCN(c2cc3c(cc2F)c(=O)c(C(=O)O)cn3CC)CC1 — lower, -12.4%
- CCn1cc(C(=O)O)c(=O)c2cnc(N3CCN(C(=S)Nc4ccccc4)CC3)nc21 — higher, 7.15%
- CCCCCCCC(=O)N1CCN(c2cc3c(cc2F)c(=O)c(C(=O)O)cn3CC)CC1 — higher, 9.58%
- C=CCNC(=S)N1CCN(c2ncc3c(=O)c(C(=O)O)cn(CC)c3n2)CC1 — lower, -7.57%
- CCCCCCCCCC(=O)N1CCN(c2cc3c(cc2F)c(=O)c(C(=O)O)cn3CC)CC1 — lower, -9.96%
- CCCCCCCCC(=O)N1CCN(c2cc3c(cc2F)c(=O)c(C(=O)O)cn3CC)CC1 — lower, -9.35%
- Cn1ccnc1SCC(=O)NC1CCCC1 — lower, -6.69%
- Cc1cccc2cc(CN(C(=O)c3cccc([N+](=O)[O-])c3)C(C)C)c(=O)[nH]c12 — lower, -4.34%
- COc1ccc(NC(=O)c2nc3nc(C)cc(C(F)F)n3n2)cc1OC — lower, -3.09%
- CC(C)(C)c1ccc(CS(=O)(=O)CC2(O)CCN(C(=O)c3cccc(C(F)(F)F)c3)CC2)cc1 — lower, -0.12%
- CS(=O)(=O)c1ccc(Cl)c(NC(=O)COC(=O)Cc2c[nH]c3ccccc23)c1 — lower, -1.58%
- Cc1cc(N(CCO)CCO)ccc1N=Nc1cc(F)ccc1F — higher, 22.3%
- CCCOc1cccc(C(=O)Nc2cccc3ncccc23)c1 — lower, -5.81%
- CCOc1ccc(S(=O)(=O)N2CCN(C(=O)c3sccc3C)CC2)cc1 — lower, -3.32%
- CCCCCCn1cc(C(=O)O)c(=O)c2cc(F)c(N3CCN(C(=O)OCC)CC3)cc21 — lower, -8.26%
- CCOC(=O)c1cn(CC)c2cc(N3CCCCC3)c(F)cc2c1=O — lower, -24.8%
- CCCCCCn1cc(C(=O)O)c(=O)c2cc(F)c(N3CCN(C)CC3)cc21 — lower, -6.43%
- CCCCNc1nnc(SCC(=O)N2CCN(S(=O)(=O)c3ccc4ccccc4c3)CC2)s1 — lower, -3.79%
- CC(=O)Nc1cccc(C(=O)OC(C)C(=O)NC2CCCc3ccccc32)c1 (centres undefined) — lower, -2.01%
- CCNc1cc(N2CCOCC2)nc(SC)n1 — higher, 7.57%
- O=C(O)c1cn(C2CCCCC2)c2ccccc2c1=O — lower, 2.42%
- COC(=O)C(c1cc(OC)c(O)c(OC)c1)(N1CCNC(C)C1)C(F)(F)F (centres undefined) — lower, -16.6%
- COc1c(F)c(F)cc2c(=O)c(C(=O)O)cn(C3CC3)c12 — lower, 1.27%
- Cc1cccc(-c2cc(=O)c(C(=O)O)cn2-c2ccc(F)cc2F)c1 — lower, -13.4%
- O=C(O)c1cn(-c2ccc(N3CCCC3)c(F)c2)c2c(F)c(F)c(F)cc2c1=O — lower, -7.01%
- CCOC(=O)c1cn(C2CC2)c2c(F)c(F)c(F)cc2c1=O — higher, 5.55%

From PubChem BioAssay AID1850 (Southern Research Specialized Biocontainment Screening …, 2009)
